# From PubChem BioAssay (NCI)
# About 83,000 compounds went through this panel and 20% of them were active in at least one assay; those are over-represented in the sample as a whole.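 Single-dose data. Exposure time 48 hours. Values below 10 considered active.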 Activity calls are given as the source filed them.
# System: TK-10 renal
# Assay: NCI-60 one-dose screen, 48 h (100 = growth as untreated, 0 = no growth, -100 = all killed)
# Conditions: 10 µM unless noted
row,Compound,growth
1,CN1C(=O)N(C)C2C1NN=c1s/c(=C\c3ccccc3)c(=O)n12 (stereo unspecified),10% (inactive)
2,CCn1c(C)nc2cc(C(N)=O)ccc21,98% (inactive)
3,Cc1ccc(/C=C/c2c(C(=O)/C=C/c3ccc(Cl)cc3)c(C)nc3ccccc23)cc1,26.5% (inactive)
4,COc1ccc2[nH]c(O)c(/C=c3/cc4c(c(-c5ccc(F)c(OC)c5)n3)=Nc3ccccc3-4)c2c1,87.2% (inactive)
5,O=C(Cc1ccc(F)c(F)c1)Nc1cc(C2(C(F)(F)F)CC2)nn1Cc1ccccc1,3.48% (active)
6,C#CCOc1nc(C)cc(C)c1C#N,95.9% (inactive)
7,O=C1NC(=Nc2ccc(Cl)cc2)S/C1=C\c1cn(-c2ccccc2)nc1-c1ccccc1,60.9% (inactive)
8,COc1cccc(-c2nn(-c3ccccc3)cc2-c2ccnc(NCCNC(=O)Nc3cccc(C(F)(F)F)c3)c2)c1,57.7% (inactive)
9,COc1cc2ncn3c(=O)c4c5c(sc4nc3c2cc1OC)CCCC5,140% (inactive)
10,CCN1C(=O)N(CC)C2Nn3c(s/c(=C4\C(=O)N(C)c5ccccc54)c3=O)=NC21 (stereo unspecified),8.83% (active)
11,Cc1c(C)c2c(c(C)c1OCC(=O)O)CC[C@@](C)(CCC[C@@H](C)CCC[C@@H](C)CCCC(C)C)O2,-0.128% [50 µM] (active)
12,Cc1occc1-c1n[nH]c(=S)n1N1C(=O)CSC1=S,99% (inactive)
13,COc1ccc2c(c1)O/C(=C/c1ccc(OCC(=O)c3ccccc3)cc1)C2=O,115% (inactive)
14,c1ccc(-c2nc([P+](c3ccccc3)(c3ccccc3)c3ccccc3)c(N3CCOCC3)o2)cc1,29.9% (inactive)
15,Cc1cccc(Cc2cnc(NC(=O)/C=C/c3ccco3)s2)c1,52.8% (inactive)
16,CCN(CC)CCCC(C)Nc1c2ccc(Cl)cc2nc2ccc(O)cc12 (stereo unspecified),55% (inactive)
17,COC1=CC(=O)C[C@@H](C)[C@]12Oc1c(Cl)c(OC)cc(OC)c1C2=O,96.3% (inactive)
18,CC1=C(SCCC(=O)OC(C[Se]C2=C(C)C(=O)c3ccccc3C2=O)C(=O)NCCCCCC(=O)OCc2ccccc2)C(=O)c2ccccc2C1=O (stereo unspecified),114% (inactive)
19,O=c1c2c3c(sc2nc(N/N=C/c2ccc(Br)cc2)n1Cc1ccccc1)CCCC3,85.5% (inactive)

row,Compound,growth
1,CC(=O)O[C@]1(C(C)=O)CCC2C3C[C@H](C)C4=CC(=O)CC[C@]4(C)C3CC[C@@]21C (stereo partly specified),106% (inactive)
2,Nc1ccc2c(c1)c(N)nn2C(=O)Nc1ccc(Cc2ccccc2)cc1,88.3% (inactive)
3,Cc1cc(NCc2cc(Nc3ccnc4cc(Cl)ccc34)ccc2F)nc(N2CCSCC2)n1,-58.3% (active)
4,CN(C)CCC=C1c2ccccc2C(C)(C)c2ccccc21,98.3% (inactive)
5,COc1ccc(NC(=O)CSc2nc(C)c(C(C)=O)n2-c2ccc([N+](=O)[O-])cc2)cc1,96.9% (inactive)
6,COC(=O)c1c2c(c(C)[n+]([O-])c1C)C(=O)C(NCc1ccc(F)cc1)=CC2=O,81.4% (inactive)
7,Cc1c(C(=O)NC(Cc2ccccc2)C(O)C(=O)NCc2ccc(F)cc2)[nH]c2ccccc2c1=O (stereo unspecified),102% (inactive)
8,COC1=C(OC)C(=O)C(OC)=C(OC)C1=O,124% (inactive)
9,CCN(CC)Cc1cccc(C(=O)OC)c1,92.5% (inactive)
10,C[C@H](NC(=O)[C@@H]1CSSC[C@@H](NC(=O)c2nc3ccccc3cc2O)C(=O)NCC(=O)N1C)c1ccccc1,59.9% (inactive)
11,O=c1ssc(Cl)c1-c1ccccc1,126% (inactive)
12,O=S(=O)(NCCCNc1cc(-c2c(-c3cccc(O)c3)nc3sccn23)ccn1)c1cccc(Cl)c1,94.4% (inactive)
13,CCOC(=O)/C=C/c1cc2cc(-c3csc4ccccc34)ccc2[nH]1,121% (inactive)
14,Cn1cc(-c2csc(-c3ccccc3)n2)c2cccnc21,-45.7% [100 µM] (active)
15,O=c1[nH]nc(-c2ccccc2)c2c(-c3ccccc3)onc12,62.5% (inactive)
16,Cc1ccccc1NC(=O)N/C(N)=N/c1nc(-c2cccc([N+](=O)[O-])c2)cs1,101% (inactive)
17,COc1cc2c(cc1-c1c(C)noc1C)ncc1nc(C3CCC(F)(F)CC3)n(C3CCC(OC(F)F)CC3)c12 (stereo unspecified),41.3% (inactive)
18,N#C/C(=C\c1ccc(Br)cc1)n1nnc2cc(F)c(F)cc21,32.1% (inactive)
19,CSc1n(Cc2ccc3ccccc3c2)c(C)c[n+]1Cc1ccc2ccccc2c1,-9.72% (active)

# System: ACHN renal
# Assay: as above
# Conditions: 10 µM unless noted
row,Compound,growth
1,CN1C(=O)N(C)C2C1NN=c1s/c(=C\c3ccccc3)c(=O)n12 (stereo unspecified),29.4% (inactive)
2,CCn1c(C)nc2cc(C(N)=O)ccc21,96.7% (inactive)
3,Cc1ccc(/C=C/c2c(C(=O)/C=C/c3ccc(Cl)cc3)c(C)nc3ccccc23)cc1,-64.6% (active)
4,COc1ccc2[nH]c(O)c(/C=c3/cc4c(c(-c5ccc(F)c(OC)c5)n3)=Nc3ccccc3-4)c2c1,52.2% (inactive)
5,O=C(Cc1ccc(F)c(F)c1)Nc1cc(C2(C(F)(F)F)CC2)nn1Cc1ccccc1,-13.2% (active)
6,C#CCOc1nc(C)cc(C)c1C#N,99.7% (inactive)
7,O=C1NC(=Nc2ccc(Cl)cc2)S/C1=C\c1cn(-c2ccccc2)nc1-c1ccccc1,91.9% (inactive)
8,COc1cccc(-c2nn(-c3ccccc3)cc2-c2ccnc(NCCNC(=O)Nc3cccc(C(F)(F)F)c3)c2)c1,35.1% (inactive)
9,COc1cc2ncn3c(=O)c4c5c(sc4nc3c2cc1OC)CCCC5,103% (inactive)
10,CCN1C(=O)N(CC)C2Nn3c(s/c(=C4\C(=O)N(C)c5ccccc54)c3=O)=NC21 (stereo unspecified),46.9% (inactive)
11,Cc1c(C)c2c(c(C)c1OCC(=O)O)CC[C@@](C)(CCC[C@@H](C)CCC[C@@H](C)CCCC(C)C)O2,-31.9% [50 µM] (active)
12,Cc1occc1-c1n[nH]c(=S)n1N1C(=O)CSC1=S,102% (inactive)
13,COc1ccc2c(c1)O/C(=C/c1ccc(OCC(=O)c3ccccc3)cc1)C2=O,99.5% (inactive)
14,c1ccc(-c2nc([P+](c3ccccc3)(c3ccccc3)c3ccccc3)c(N3CCOCC3)o2)cc1,13.2% (inactive)
15,Cc1cccc(Cc2cnc(NC(=O)/C=C/c3ccco3)s2)c1,35.3% (inactive)
16,CCN(CC)CCCC(C)Nc1c2ccc(Cl)cc2nc2ccc(O)cc12 (stereo unspecified),24.2% (inactive)
17,COC1=CC(=O)C[C@@H](C)[C@]12Oc1c(Cl)c(OC)cc(OC)c1C2=O,99.9% (inactive)
18,CC1=C(SCCC(=O)OC(C[Se]C2=C(C)C(=O)c3ccccc3C2=O)C(=O)NCCCCCC(=O)OCc2ccccc2)C(=O)c2ccccc2C1=O (stereo unspecified),36.4% (inactive)
19,O=c1c2c3c(sc2nc(N/N=C/c2ccc(Br)cc2)n1Cc1ccccc1)CCCC3,87.1% (inactive)

row,Compound,growth
1,CC(=O)O[C@]1(C(C)=O)CCC2C3C[C@H](C)C4=CC(=O)CC[C@]4(C)C3CC[C@@]21C (stereo partly specified),96.6% (inactive)
2,Nc1ccc2c(c1)c(N)nn2C(=O)Nc1ccc(Cc2ccccc2)cc1,48.9% (inactive)
3,Cc1cc(NCc2cc(Nc3ccnc4cc(Cl)ccc34)ccc2F)nc(N2CCSCC2)n1,-81.4% (active)
4,CN(C)CCC=C1c2ccccc2C(C)(C)c2ccccc21,90.5% (inactive)
5,COc1ccc(NC(=O)CSc2nc(C)c(C(C)=O)n2-c2ccc([N+](=O)[O-])cc2)cc1,95.6% (inactive)
6,COC(=O)c1c2c(c(C)[n+]([O-])c1C)C(=O)C(NCc1ccc(F)cc1)=CC2=O,48.3% (inactive)
7,Cc1c(C(=O)NC(Cc2ccccc2)C(O)C(=O)NCc2ccc(F)cc2)[nH]c2ccccc2c1=O (stereo unspecified),107% (inactive)
8,COC1=C(OC)C(=O)C(OC)=C(OC)C1=O,118% (inactive)
9,CCN(CC)Cc1cccc(C(=O)OC)c1,96.6% (inactive)
10,C[C@H](NC(=O)[C@@H]1CSSC[C@@H](NC(=O)c2nc3ccccc3cc2O)C(=O)NCC(=O)N1C)c1ccccc1,44.7% (inactive)
11,O=c1ssc(Cl)c1-c1ccccc1,104% (inactive)
12,O=S(=O)(NCCCNc1cc(-c2c(-c3cccc(O)c3)nc3sccn23)ccn1)c1cccc(Cl)c1,41.6% (inactive)
13,CCOC(=O)/C=C/c1cc2cc(-c3csc4ccccc34)ccc2[nH]1,90.8% (inactive)
14,Cn1cc(-c2csc(-c3ccccc3)n2)c2cccnc21,0.882% [100 µM] (active)
15,O=c1[nH]nc(-c2ccccc2)c2c(-c3ccccc3)onc12,47.5% (inactive)
16,Cc1ccccc1NC(=O)N/C(N)=N/c1nc(-c2cccc([N+](=O)[O-])c2)cs1,53.7% (inactive)
17,COc1cc2c(cc1-c1c(C)noc1C)ncc1nc(C3CCC(F)(F)CC3)n(C3CCC(OC(F)F)CC3)c12 (stereo unspecified),66.2% (inactive)
18,N#C/C(=C\c1ccc(Br)cc1)n1nnc2cc(F)c(F)cc21,24% (inactive)
19,CSc1n(Cc2ccc3ccccc3c2)c(C)c[n+]1Cc1ccc2ccccc2c1,48% (inactive)
